Experimental data reported in PubChem BioAssay (EPA / NIEHS).
Results filed as inconclusive are left out. Some compounds were tested as several samples or in several runs, with calls that do not always agree. Calls of active or inactive are those of the source. The calls were made as follows, unless noted: active = hit-call score of the fitted dose curve at least 0.9, where 1 is the maximum; inactive = score below 0.9.

Legend:
[1] = CCTE_Shafer_MEA_acute_spike_number: CCTE's Neural Acute Assay for Total Number of Spikes, Shafer Lab (AID 2284008)
Outline: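 Cortical neurons from rat, matured to DIV 13 or 15 on microelectrode arrays, are recorded at 37 C before and during 40-min exposure to 0.03-40 uM compound. Wells need >/= 10 active electrodes.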

[2] = CCTE_Shafer_MEA_acute_firing_rate_mean: CCTE's Neural Acute Assay for Mean Firing Rate, Shafer Lab (AID 2284009);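 also: analyzed for loss of signal so actives lower firing rate relative to DMSO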
Outline: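 Rat primary cortical neurons on 48-well MEA plates, dosed at 0.03-40 uM on DIV 13 or 15; 40 min spontaneous activity recorded at 37 C before and after compound. Spike rate per electrode averaged per well, expressed as percent change from baseline.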

[3] = CCTE_Harrill_HTTr_Viability_MCF7: CCTE's 6-hour Cell Viability Assessment for the High-Throughput Transcriptomics (HTTr) Platform, in MCF-7 cells cultured in DMEM + 10% fetal bovine serum, Harrill Lab (AID 2284010)
Outline: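 Membrane integrity was scored by high-content imaging of propidium iodide dye exclusion after a 6 h exposure across an eight-point dilution series. Data were fitted bidirectionally relative to DMSO as negative control and baseline.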

[4] = CCTE_Harrill_HTTr_Apoptosis_MCF7: CCTE's 6-hour Apoptosis Assessment for the High-Throughput Transcriptomics (HTTr) Platform, in MCF-7 cells cultured in DMEM + 10% fetal bovine serum, Harrill Lab (AID 2284011)
Outline: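 Cells are dosed with test chemicals at eight concentrations and imaged 6 hours later for caspase-3/7 activity using a green fluorogenic detection reagent. Activity is fitted in both directions against DMSO controls.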

[5] = CCTE_Shafer_MEA_acute_burst_number: CCTE's Neural Acute Assay for Single-Electrode Bursts, Shafer Lab (AID 2284013)
Outline: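 Primary rat cortical neurons on 16-electrode MEA wells, treated on DIV 13 or 15 with compound at 0.03-40 uM. Single-electrode burst count from 40-min recordings at 37 C before and after exposure; percent change from baseline per well, DMSO negative control.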

[6] = CCTE_Shafer_MEA_acute_burst_duration_mean: CCTE's Neural Acute Assay for Mean Burst Duration, Shafer Lab (AID 2284014);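 also: hits are decreases in mean burst duration relative to DMSO controls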
Outline: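 Rat primary cortical neurons on 48-well MEA, treated at DIV 13 or 15 with 0.03-40 uM in at least 3 wells. Value is percent change in mean burst duration, comparing 40 min recordings at 37 C before and during exposure.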

[7] = CCTE_Shafer_MEA_acute_burst_percentage_mean: CCTE's Neural Acute Assay for Percentage of Spikes in a Burst, Shafer Lab (AID 2284017);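 as to AC50: curve fitted for loss of signal so potency reflects decreased burst percentage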
Outline: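 Well-level mean burst percentage from a 40-min recording after compound (0.03-40 uM) expressed as percent change from a 40-min baseline at 37C. Cultures: primary rat cortical neurons on MEA, dosed on DIV 13 or 15; fitted downward relative to DMSO.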

[8] = CCTE_Shafer_MEA_acute_burst_percentage_std: CCTE's Neural Acute Assay for Standard Deviation of Burst Percentage, Shafer Lab (AID 2284018);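 also: fitted in the negative direction so actives lower burst percentage SD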
Outline: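 Rat primary cortical neurons on 48-well MEAs, DIV 13 or 15, 37 C. 40-min baseline then 40-min recording with compound (0.03-40 uM); well-level SD of per-electrode burst spike percentage, expressed as percent change from baseline.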

[9] = CCTE_Shafer_MEA_acute_per_network_burst_spike_number_std: CCTE's Neural Acute Assay for Standard Deviation of Number of Spikes in a Network Burst, Shafer Lab (AID 2284020);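 also: fitted for decrease in spike-number SD versus DMSO so actives lower it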
Outline: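 Rat primary cortical neurons on 48-well MEA (16 electrodes/well), treated DIV 13 or 15 at 0.03-40 uM, ≥3 wells per compound. 40 min recordings at 37 C before and after dosing; value is percent change in network-burst spike-number SD, negative direction vs DMSO.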

[10] = CCTE_Shafer_MEA_acute_per_network_burst_electrodes_number_mean: CCTE's Neural Acute Assay for Mean Number of Electrodes in a Network Burst, Shafer Lab (AID 2284021);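 also: curves fitted for decreases only so hits reduce electrodes per burst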
Outline: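 Cultures of rat cortex neurons were exposed on DIV 13 or 15 to compounds at 0.03-40 uM in at least three wells each. Activity over 40 min before and 40 min after exposure at 37 C gave the percent change in electrodes per network burst.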

[11] = CCTE_Shafer_MEA_acute_network_burst_percentage: CCTE's Neural Acute Assay for Percentage of Network Bursts, Shafer Lab (AID 2284022);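 also: curves fitted for loss so actives lower network burst percentage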
Outline: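 Cortical neurons from rat were grown over microelectrode arrays and used on day 13 or 15 in vitro. Wells with at least 10 active electrodes received test chemical at 0.03-40 uM. Activity during 40 min of exposure was compared with the preceding 40-min baseline.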

[12] = CCTE_Shafer_MEA_acute_cross_correlation_HWHM: CCTE's Neural Acute Assay for Cross Correlation at Half Width at Half Maximum, Shafer Lab (AID 2284026);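 also: percent change per well from pre-dose baseline in spike cross-correlogram half width; hits are a decrease in cross-correlogram half width relative to DMSO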
Outline: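 Primary cortex (rat), MEA, DIV 13/15; compound 0.03-40 uM; 40 min pre + 40 min post at 37 C; spike threshold 8x rms; wells need ≥10 active electrodes; endpoint = % change in cross-correlogram HWHM vs baseline, DMSO negative control.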

[13] = CCTE_Shafer_MEA_acute_synchrony_index: CCTE's Neural Acute Assay for Synchrony, Shafer Lab (AID 2284027);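 also: network synchrony index of spontaneous spiking in primary rat cortical neurons on MEAs; fitted for loss of signal so actives lower synchrony relative to DMSO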
Outline: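 Primary rat cortical neurons on 16-electrode MEA wells were recorded 40 min at baseline (DIV 13 or 15) and 40 min after compound (0.03-40 uM) at 37 C. Synchrony index (0-1) expressed as percent change from baseline, versus DMSO.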

[14] = CCTE_Harrill_HTTr_CellCount_MCF7: CCTE's Cell Proliferation Assessment for the High-Throughput Transcriptomics (HTTr) Platform, Harrill Lab (AID 2284012; active = hit-call score of the fitted dose curve at least 0.9, where 1 is the maximum;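 also: cells exposed to compound for six hours; intended direction is loss of nuclei count meaning fewer cells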)
Outline: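 MCF-7 cells were exposed for 6 h to an eight-point dilution series; Hoechst-labeled nuclei were counted by high content imaging. Curves were fitted bidirectionally against DMSO as negative control and baseline, with signal loss indicating reduced cell count.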

[15] = CCTE_Shafer_MEA_acute_interburst_interval_mean: CCTE's Neural Acute Assay for Mean Interburst Interval, Shafer Lab (AID 2284016);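 also: percent change of mean interburst interval versus each well's own pre-dose baseline; curves fitted for decrease in interburst interval relative to DMSO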
Outline: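 Percent change in mean single-electrode interburst interval was calculated per well from 40 min recordings before and after compound (0.03-40 uM). Recordings were made at 37 C on rat cortical cultures at DIV 13 or 15, with spikes detected at 8x rms threshold.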

[16] = CCTE_Simmons_MITO_max_resp_rate: CCTE's HepG2 Seahorse XF Respirometric Screening Assay at Maximal Respiratory State [uncoupled], Simmons Lab (AID 2284002); details: actives raise or lower the signal
Outline: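 Maximal respiration in HepG2 cells is recorded as OCR by Seahorse XF following FCCP injection. Compounds span 125 nM–100 uM final; activity is called in either direction against DMSO.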

[17] = CCTE_Simmons_MITO_inhib_resp_rate: CCTE's HepG2 Seahorse XF Respirometric Screening Assay at Inhibited Respiratory State [full ETC block], Simmons Lab (AID 2284006); details: actives raise or lower the signal
Outline: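 HepG2 cells on Seahorse XF96; oxygen consumption measured after test compound, then FCCP, then rotenone/antimycin A injections over 72 min. Test chemicals at 7 concentrations, 125 nM–100 uM final. OCR fitted bidirectionally versus DMSO.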

Measured: AC50

CCCCCCCCCCCCc1ccccc1
not listed: [14] | [15] | [16] | [17]
inactive: all other assays above

CNCc1ccc(NC(=O)c2c[nH]c3c2C(=O)CCC3)cc1
inactive: [3] | [4]

CCCCCCCCCCCCCCCO
inactive: [3] | [4]

O=P(OC(CCl)CCl)(OC(CCl)CCl)OC(CCl)CCl
active: [15] 24 µM | [7] 23.1 µM | [8] 31.6 µM | [12] 23.5 µM | [13] 23 µM
inactive: [1] | [2] | [3] | [4] | [14] | [5] | [6] | [15] | [7] | [8] | [9] | [10] | [11] | [12] | [13]

CCn1nc(Cc2ccccc2)cc1C1CCN(C[C@H]2C[C@H](N(C)[C@@H](C(=O)O)C(C)C)C[C@@H]2c2cccc(F)c2)CC1
inactive: [16] | [17] | [3] | [4] | [14]

CC(C)=CCC/C(C)=C/CO
inactive: [16] | [17] | [3] | [4] | [14]

CC(C)(O)c1coc(S(=O)(=O)NC(=O)Nc2c3c(cc4c2CCC4)CCC3)c1
inactive: [3] | [4] | [14]

NC(=O)NO
inactive: [3] | [4] | [14]

C1=CCCC=CCCC=CCC1
inactive: [3] | [4] | [14]

C=CC(=C)CCC=C(C)C
inactive: [3] | [4] | [14]

COC(=O)c1c(Cl)c(Cl)c(C(=O)OC)c(Cl)c1Cl
inactive: [3] | [4] | [14]

Nc1ccc(Nc2ccccc2)cc1
inactive: [3] | [4] | [14]

CC1=CC(=O)CC(C)(C)C1
inactive: [3] | [4] | [14]

CCCC(=O)OCC
inactive: [3] | [4] | [14]

COC(=O)c1ccccc1O
inactive: [3] | [4] | [14]

CC(=O)c1ccc2c(c1)[C@H](NC(=O)c1ccc(F)cc1)[C@@H](O)C(C)(C)O2
inactive: [3] | [4] | [14]

COCCOCCOCCOC
inactive: [3] | [4] | [14]

O=C1OC(=O)C2C3C=CC(C3)C12 (stereo not drawn)
inactive: [3] | [4] | [14]

COCCOc1cc2cc(C(=O)NC3CCN(C(C)C)CC3)n(CC(=O)Nc3ccc(Cl)cn3)c2cn1
inactive: [3] | [4] | [14]

COC(=O)CC(=O)OC
inactive: [3] | [4] | [14]

O=C1CCC(N2C(=O)c3ccccc3C2=O)C(=O)N1 (stereo not drawn)
inactive: [3] | [4] | [14]

Clc1nc(Cl)c(Cl)c(Cl)c1Cl
inactive: [3] | [4] | [14]

O=C1CCCCCN1
inactive: [3] | [4]

CCOCCO
inactive: [3] | [4] | [14]

CC(C)CCCCCCOC(=O)c1ccc(C(=O)OCCCCCCC(C)C)c(C(=O)OCCCCCCC(C)C)c1
inactive: [3] | [4] | [14]

CCOCCOCCOCCO
inactive: [3] | [4] | [14]

COc1ccc(-n2nc(C(F)F)cc2-c2ccc(S(C)=O)cc2)cc1 (stereo not drawn)
inactive: [3] | [4] | [14]

CC(=O)OCCC(C)C
inactive: [3] | [4]

CCOC(=O)CC(CC(=O)OCC)(OC(C)=O)C(=O)OCC
inactive: [3] | [4]

CC(O)CN(CCN(CC(C)O)CC(C)O)CC(C)O (stereo not drawn)
inactive: [3] | [4] | [14]

CC/C(=C\C(=N/O)C(N)=O)C(C)[N+](=O)[O-] (stereo not drawn)
inactive: [3] | [4] | [14]

CC(C)=CCC/C(C)=C\CO
inactive: [3] | [4] | [14]

CCN(C(=O)c1cc(C)cc(OC[C@H](C)Nc2ccncc2)c1)C(C)C
inactive: [3] | [4] | [14]

O=C(O)c1cccc(Oc2ccccc2)c1
inactive: [3] | [4] | [14]
